Shown are actives, neighbours in structure and some others; about 2.1% of the full set was active somewhere.
Abeta yeast res: A-beta toxicity reversal in yeast; yeast expressing A-beta42, growth rescue, OD600, 48 h; response scale: 0% DMSO, 100% iron-clioquinol control; Potency, µM (titrated, usually from 46.1 µM), hits mostly activators; 410,000 compounds, 0.063% hits; also: nearly all actives have a fitted effect of over 55% in size
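Growth rescue measured by 600 nm absorbance after 48 h yeast culture at 30 C with compound. Values normalized between DMSO and an equimolar ferric chloride plus clioquinol control.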
aSyn rescue: inhibitors of alpha-synuclein toxicity in yeast; AID 652106; 370,000 compounds, 0.14% hits; Potency, µM (highest dose often 46.1 µM), for inactives: top-dose growth rescue (activation), hits mostly activators; Yeast expressing alpha-synuclein, growth rescue, BacTiter-Glo, 24 h; also: % of control where 0% means no effect; nearly all actives have a fitted effect of over 65% in size
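Screening used galactose-induced yeast with toxic alpha-synuclein levels, exposed to compound for 24 hr at 30 deg C. Cell growth, read with BacTiter-Glo luminescence, gave the measured signal.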
FUS yeast rescue: rescues growth of FUS-expressing yeast; S. cerevisiae FUS-expressing, growth rescue, OD600, 24 h; Potency, µM (titrated, usually from 76.6 µM), actives largely listed as activators; 390,000 compounds, 0.24% hits; AID 1347120;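 also: plate controls were DMSO vehicle for no effect and reference control for full effect; nearly all actives have a fitted effect of over 55% in size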
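Yeast FUS proteinopathy model; galactose-induced FUS (2%), starting OD 0.005. Cpds in dilution series, 24hr, 30C, 99% humidity. Abs 600 nm growth. Pos ctrl CP55940 (top 92uM final); neg ctrl DMSO.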
TDP-43 yeast inh: inhibitors of TDP-43 toxicity in yeast; TDP-43 expressing yeast growth rescue, BacTiter-Glo, 24 h; Potency, µM (doses to about 46.1 µM), inactives show at the highest dose growth rescue (activation), most hits filed as activators; 410,000 compounds, 1.8% hits; AID 652104; also: % of control where 0% means no effect; nearly all actives have a fitted effect of over 50% in size
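Luminescence from BacTiter-Glo reports growth of TDP-43-expressing yeast after 24 hr at 30 deg C with compound. Cells were raffinose-pregrown to mid-log, then seeded in galactose medium at OD600=0.02.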
* = called active by the depositor; i = inactive; u = inconclusive; x = no result shown; ! = repeats disagree; [ ] = another dose, or the depositor's remark. Calls follow the shape of the dose curve; as a rule, active = well fitted curve in the direction sought with a large enough effect; inconclusive = small, poorly fitted or top-dose-only effect, or another doubt; inactive = no such curve, though single readings can be large; an effect the other way counts as inactive or inconclusive. Potency is read from the fitted curve at half-maximal effect.

SMILES	Abeta yeast res	aSyn rescue	FUS yeast rescue	TDP-43 yeast inh
COc1cc2c(cc1OC)C(COc1cc(C)cc(C)c1)N(C(=O)COc1ccccc1)CC2 (stereo not given)	i	x	u	x
Cc1ccccc1-c1nn2c(=O)cc(CN3CCN(C(=O)/C=C/c4ccccc4)CC3)nc2s1	i	x	i	-17%
Cc1ccccc1CSCCNC(=O)COc1ccc(Cl)cc1	i	27%	i	11µM*
COc1cc(/C=N/N2CCOCC2)ccc1OCc1ccccc1	i	-8%	i	-13%[9.22 µM]
O=C(NCCc1ccccc1)c1ccc2c(c1)N(Cc1c(F)cccc1Cl)C(=O)CS2	i	x	i	7%
O=[N+]([O-])c1cc(C(F)(F)F)ccc1NCCc1c[nH]c2ccccc12	i	4%	i	22µM*
CCCc1cnc(N2CCN(C(=O)c3ccccc3)CC2)nc1	i	7%	i	11µM*
COC(=O)[C@]12C[C@H](CC(=O)N3CCN(C(=O)c4ccco4)CC3)C(=O)N(Cc3cccc4ccccc34)C1=C[C@H](C1CCCC1)O[C@@H]2C	x	x	16µM*	x
COc1ccccc1C1CCN(C(=O)c2ccc(C(C)(C)C)cc2)CC1	i	-38%	i	12%
COc1ccc(-c2cc(-c3nnc4sc(-c5cccs5)nn34)[nH]n2)cc1	x	x	i	x
Cn1c(COc2cccc3ccccc23)nnc1SCC(=O)OC1CCCCC1	i	u	u	25µM*
O=C(Nc1nc2c(s1)CCc1ccccc1-2)c1ccco1	i	-10%	i	13µM*
CCC(C)Nc1nc(N)c([N+](=O)[O-])c(NCc2ccccc2)n1 (stereo not given)	i	0%	i	18µM*
O=C(CCc1c[nH]c2ccccc12)OCc1cccc([N+](=O)[O-])c1	11µM*	16%	i	u
CCc1sc(C(=O)Nc2ccc(NC(C)=O)cc2)cc1C	i	0%	i	0%
C=CCc1ccccc1OCC(O)CN1C(=O)c2ccccc2C1=O (stereo not given)	i	17%	i	11µM*
CC(C)C1C(=O)N(Cc2cn(Cc3ccco3)nn2)CCS(=O)(=O)N1Cc1ccc(-c2ccc(Cl)c(Cl)c2)cc1 (stereo not given)	i	15%	u	28%
CCOC(=O)c1cccc(NS(=O)(=O)c2ccc(-c3coc(C)n3)cc2)c1	i	6%	i	35µM*
Cn1c(=O)oc2cc(S(=O)(=O)N3CCN(c4cccc(C(F)(F)F)c4)CC3)ccc21	x	x	i	x
CC(=O)N(c1ccc2oc(=O)sc2c1)S(=O)(=O)c1cccs1	i	-2%	28µM*	25%
O=C(COC(=O)c1n[nH]c(=O)c2ccccc12)Nc1cccc(S(=O)(=O)N2CCOCC2)c1	i	-3%	40µM*	-13%
CCCc1nc(SCC(=O)N2CCCc3ccccc32)c2c(=O)n(C)c(=O)n(C)c2n1	i	13%	i	35µM*
CCOC(=O)C1C(=O)C=C(c2ccc(Br)cc2)CC1c1ccco1 (stereo not given)	i	4%	i	25µM*
CC(C)c1nc(SCC(=O)N2CCCC2)c2c(=O)n(C)c(=O)n(C)c2n1	i	3.5µM*	i	-26%
COC(=O)C1=NN(C(=O)c2ccc(C)cc2)C(O)(c2ccc(Cl)cc2)C1 (stereo not given)	i	11µM*	u	u
SMILES	Abeta yeast res	aSyn rescue	FUS yeast rescue	TDP-43 yeast inh
O=C(NCCN1CCCCC1)c1ccc(Cn2c(SCc3ccccc3)nc3cccnc32)cc1	i	x	i	0%
O=C1c2cc3c(cc2CCC1c1ccc2c(c1)OCO2)OCO3 (stereo not given)	i	-4%	i	16µM*
Cn1c(=O)n(C)c2cc(NS(=O)(=O)c3ccc(F)cc3)c(NCc3ccccc3)cc21	i	x	i	11%
Cc1ccc(CCNC(=O)c2oc(=O)c3ccccc3c2-c2ccc(C)cc2)cc1	i	x	u	u
CC(=O)NC(=S)NNC(=O)C(c1ccccc1)c1ccccc1	i	22µM*	i	18µM*
CCC(C(=O)OCC(=O)Nc1ccc(SC(F)F)cc1)c1ccccc1 (stereo not given)	u	0%	i	10µM*
CCOc1ccc(NCc2nnc(SCc3ccc(Cl)cc3)n2-c2ccccc2)cc1	i	u	x	25µM*
Cc1ccc(C)c(NC(=O)C2CCCN2S(=O)(=O)c2cccnc2)c1 (stereo not given)	x	x	i	x
COc1ccccc1-c1cc2nc(NCCOc3ccccc3)ccn2n1	i	14%	i	25µM*
Cc1ccc(C)c(N2CCN(C(=O)c3ccc4c(Cl)c5c(nc4c3)CCCC5)CC2)c1	i	x	u	35µM*
CC(C)c1cnc2c(c1SCC(=O)Nc1cccc(F)c1)c(=O)n(C)c(=O)n2C	i	x	i	35µM*
CCC[C@H]1[C@@H](N)CC[C@@]23CCCN2C(=O)CCC[C@@H]13	x	x	i	x
O=[N+]([O-])c1cccc(-c2cc(-c3cc(Br)ccc3O)[nH]n2)c1	i	-7%	i	13µM*
CCOc1ccc(NC(=O)C(CC)n2nc(-c3ccc(C)c(C)c3)ccc2=O)cc1 (stereo not given)	i	x	i	19%
CN(C)c1ccc(/C=C/c2ccc3cc(F)ccc3n2)cc1	x	-17%	x	x
Cc1ccc(C)c(OCCn2c(C3CC(=O)N(Cc4ccc(F)cc4)C3)nc3ccccc32)c1 (stereo not given)	i	x	u	35µM*
O=C(Cc1cccc2ccccc12)NO	x	2%	x	x
Cc1ccc(C(=O)/C=C/c2ccc(-c3ccc(C)cc3)o2)cc1	i	23%	14µM*	-25%
CC(C)C[C@H](NC1(C(=O)NC2CCCCC2)CCOCC1)C(=O)NCC(c1ccccc1)c1ccccc1	x	x	i	x
O=C(CS(=O)c1ccc(C(F)(F)F)cc1[N+](=O)[O-])Oc1ccccc1 (stereo not given)	i	-16%	i	22µM*
COc1ccc(-n2ncc(C(=O)NCc3ccc4c(c3)OCO4)c2C2CCN(C(=O)OC(C)(C)C)CC2)cc1	i	x	32µM*	30%
COc1ccc(-c2cc3nc(NCC4CCCCC4)n(C)c(=O)c3s2)cc1OC	22µM*	30%	i	20µM*
CCOC(=O)C1C(=O)C=C(c2cccc(NS(C)(=O)=O)c2)CC1c1ccco1 (stereo not given)	i	-4%	i	4%
CCN(CC)c1ccc(/C=C(/C#N)c2nc3ccc(C)cc3[nH]2)c(OC(C)C)c1	i	-35%	8.9µM*	u
O=C(c1ccc(Br)o1)N1CCN(c2ccc(F)cc2)CC1	i	8%	i	13µM*
Cc1cc(NCc2ccccn2)n2ncc(-c3ccc(Cl)cc3)c2n1	i	5%	i	13%[1.82 µM]
Cc1ccc(Cc2nc3ccccc3nc2SCC(=O)NCCC(C)C)cc1	i	x	i	u

Compound activity (PubChem BioAssay)
